We go through 67 molecules from the supplement of paper PMC10670038.

Structures can show the parent of a compound that is named as a salt. ± gives the standard deviation of the averaged measurements. Whole data set: some 2,000 compounds, median “relative cell viability vs DMSO, compound + 0.2 uM CuET” near 1, cut for the lowest 2% near 0.25. This is one part of a sample in which the lowest values are shown more often than they occur.

In the assay the test system is TE10. Nature of the assay: relative cell viability vs DMSO, compound + 0.2 uM CuET (fraction); TE10 is an esophageal squamous carcinoma line; higher = less cytotoxic. Particulars: 2 µM; co-treatment: CuET (bis(diethyldithiocarbamate)copper) 0.2 uM; 48 h. Here is the method: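 TE10 ESCC cells (1,000/well, 384-well plates) were treated with Selleck bioactive library compounds at 2 uM combined with 0.2 uM CuET (copper diethyldithiocarbamate) for 48 h. Viability was read by CellTiter-Glo and expressed relative to DMSO wells. Two technical replicates (A, B).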
Consider `CC(C)(C)c1cnc(CSc2cnc(NC(=O)C3CCNCC3)s2)o1`, for which the relative cell viability is 0.963 ± 0.093.
Then `COc1c2ccoc2cc2oc(=O)ccc12` [Bergapten], with 1.12 ± 0.038; and `CCC(=O)O[C@]1(C(=O)SCF)[C@H](C)C[C@H]2[C@@H]3C[C@H](F)C4=CC(=O)C=C[C@]4(C)[C@@]3(F)[C@@H](O)C[C@@]21C` [Fluticasone propionate], with 1.02 ± 0.043.
Then `Oc1c(Br)cc(Br)c2cccnc12` [Broxyquinoline], with 0.689 ± 0.033; and `O=S(=O)(O)c1cc(O)ccc1O` [Ethamsylate], with 1.08 ± 0.096.
Then `C=CCc1ccc(O)c(-c2cc(CC=C)ccc2O)c1` [Magnolol], with 1.02 ± 0.057.
`O=S(=O)(O)CCS` [Mesna]: the relative cell viability is 1.08 ± 0.024.
With `CN1CCN(Cc2ccc(NC(=O)Cc3ccc(Oc4cc(NC(=O)C5CC5)ncn4)cc3)cc2C(F)(F)F)CC1` the figure was 0.9884 ± 0.0017; with `CCS(=O)(=O)Nc1ccc2[nH]c(O)c(C(=Nc3ccc(CN4CCCCC4)cc3)c3ccccc3)c2c1` [Hesperadin], 0.5395 ± 0.0028.
Then `CCOC(=O)C1=C(N)Oc2ccc(Cl)cc2C1C(C#N)C(=O)OCC` (configuration not stated), with 0.663 ± 0.023; and `CN[C@@H](C)C(=O)N[C@H](C(=O)N1CCC[C@H]1C(=O)N[C@H](C(=O)NCCCCCCNC(=O)[C@@H](NC(=O)[C@@H]1CCCN1C(=O)[C@@H](NC(=O)[C@H](C)NC)C1CCCCC1)C(c1ccccc1)c1ccccc1)C(c1ccccc1)c1ccccc1)C1CCCCC1`, with 0.437 ± 0.011.
For `CC(C)(C)c1[nH]cnc1/C=c1\[nH]c(=O)/c(=C/c2ccccc2)[nH]c1=O` [Plinabulin (NPI-2358)], the relative cell viability turned out to be 0.753 ± 0.058.
In the case of `COCCOc1nc(-c2ccc(Cl)c(Cl)c2)n(-c2ccc(NC(=O)CCl)cc2)n1` [MI-2 (MALT1 inhibitor)], the relative cell viability amounted to 0.115 ± 0.0096.
Consider `NCC(=O)Nc1ccc(-n2nc(C(F)(F)F)cc2-c2ccc3c(ccc4ccccc43)c2)cc1`, for which the relative cell viability was 0.649 ± 0.017.
In the case of `COc1nc(-c2ccc3c(c2)OCO3)n(-c2ccc(NC(=O)CSc3ccccc3)cc2)n1` [SecinH3], the relative cell viability came to 1.25 ± 0.17.
Take `CN(C)c1cc(NC(=O)CNC(C)(C)C)c(O)c2c1CC1CC3C(N(C)C)C(=O)C(C(N)=O)=C(O)C3(O)C(=O)C1=C2O` (configuration not stated) [Tigecycline]: the relative cell viability came out at 0.994 ± 0.068.
Regarding `O=Nc1c(-c2c(O)[nH]c3cc(Br)ccc23)[nH]c2ccccc12`, the relative cell viability was 1.083 ± 0.0023.
`C[N+]1(C)[C@@H]2C[C@@H](OC(=O)C(O)(c3cccs3)c3cccs3)C[C@H]1[C@@H]1O[C@@H]12` [Tiotropium Bromide hydrate]: the relative cell viability was found to be 0.962 ± 0.027.
Then `C=C1CC2(O)OC3(CC2C(C)C)C(C)CCC13` (configuration not stated) [Curcumol], with 0.838 ± 0.028; and `CCCCN(Cc1ccc(C(=O)NO)cc1)C(=O)Nc1ccccc1` [Nexturastat A], with 0.837 ± 0.056; and `CC(=O)Nc1ccc(C(=O)Nc2ccccc2N)cc1` [CI994 (Tacedinaline)], with 1.23 ± 0.26.
On to `CC(C)[C@H](C(=O)Nc1ccc(C(=O)NO)cc1)c1ccccc1`, for which the relative cell viability worked out at 0.178 ± 0.0071.
On to `Cc1c(C(=O)NN2CCCCC2)nn(-c2ccc(Cl)cc2Cl)c1-c1ccc(Cl)cc1` [Rimonabant], for which the relative cell viability turned out to be 0.716 ± 0.15.
With `NC1=N[C@@]2(c3cc(NC(=O)c4ccc(F)cn4)ccc3F)COC[C@H]2CS1` the figure was 0.948 ± 0.07.
Regarding `O=C(O)C(Cc1ccccc1[N+](=O)[O-])=NNc1nc(-c2ccc(Cl)c(Cl)c2)cs1`, the relative cell viability was determined as 1.04 ± 0.16.
As to `O=C(/C=C/n1cnc(-c2cc(C(F)(F)F)cc(C(F)(F)F)c2)n1)N1CC(F)(F)C1`, the relative cell viability amounted to 0.355 ± 0.025.
With `O=C(/C=C\n1cnc(-c2cc(C(F)(F)F)cc(C(F)(F)F)c2)n1)NNc1cnccn1`, the relative cell viability is 0.29 ± 0.015.
With `COc1cc(-c2ncn(/C=C\C(=O)OC(C)C)n2)cc(C(F)(F)F)c1` the figure was 0.25 ± 0.0078.
With `C=CS(=O)(=O)NC1CCN(C(=O)CNc2cc(I)c(Cl)cc2OC)CC1` [K-Ras(G12C) inhibitor 9] the figure was 0.699 ± 0.08; with `O=C(NOCC1CC1)c1ccc(F)c(F)c1Nc1ccc(I)cc1Cl`, 0.64 ± 0.17; with `Cc1cccc(-c2[nH]ncc2-c2ccc3ncccc3n2)n1`, 1.04 ± 0.0027.
Then `O=C(CCCCCCNC(=O)c1cnc(N(c2ccccc2)c2ccccc2)nc1)NO` [Rocilinostat (ACY-1215)], with 0.8907 ± 0.0072; and `CC(C)(C)OC(=O)Nc1ccc(-c2cc(C(=O)NCCCCCCC(=O)NO)no2)cc1`, with 0.244 ± 0.003; and `CN(C)c1ccc(C(=O)NCCCCCCC(=O)NO)cc1`, with 0.322 ± 0.042.
Consider `C[C@@H]1COC(Nc2ccc3ncnc(Nc4ccc(OCc5nccs5)c(Cl)c4)c3c2)=N1` [Varlitinib], for which the relative cell viability stood at 1.04 ± 0.086.
With `S=C=Nc1cccc(NC(=S)NCCCCNC(=S)Nc2cccc(N=C=S)c2)c1` the figure was 1.2 ± 0.15; with `C=CCn1c(=O)c2cnc(Nc3ccc(N4CCN(C)CC4)cc3)nc2n1-c1cccc(C(C)(C)O)n1`, 0.559 ± 0.038; with `C=CC(=O)Nc1cccc(Sc2nc(Nc3ccc(N4CCN(C)CC4)cc3)ncc2Cl)c1`, 0.846 ± 0.02.
With `CCn1c(=O)c(-c2ccc(-c3cncs3)cc2Cl)cc2cnc(Nc3ccc(N4CCN(C)CC4)cc3)nc21` the figure was 0.183 ± 0.025.
Then `COc1cc2ncnc(Oc3cccc(NC(=O)Nc4cc(C(C)(C)C(F)(F)F)on4)c3)c2cc1OC`, with 1.1 ± 0.061; and `COc1cc(OC)c(NC(=O)Nc2cc(C)on2)cc1Cl`, with 1.1 ± 0.05.
Turning to `CCN1C(=CC(C)=O)Sc2ccc(OC)cc21`, the relative cell viability was found to be 1.11 ± 0.11.
Then `CC(CCC(=O)NCCS(=O)(=O)O)C1CCC2C3C(O)CC4CC(O)CCC4(C)C3CCC12C` (configuration not stated) [Sodium Tauroursodeoxycholate (TUDC)], with 1.24 ± 0.12; and `O=C1C(Cl)=C(N2CCOCC2)C(=O)N1c1ccc(Cl)c(Cl)c1`, with 1.17 ± 0.026; and `COc1ccc(/C=C/C(=O)C2(C(=O)/C=C/c3ccc(OC)c(OC)c3)CCCCC2)cc1OC`, with 0.238 ± 0.01.
For `COc1cc(/C=C/C(=O)O)ccc1O` [Ferulic Acid], the relative cell viability was found to be 1.21 ± 0.12.
Then `COc1cc(/C=C/C(=O)CC(=O)/C=C/c2ccc(O)c(OC)c2)ccc1O` [Curcumin], with 0.656 ± 0.023.
As to `O=C1c2c(O)cccc2C([C@@H]2O[C@H](CO)[C@@H](O)[C@H](O)[C@H]2O)c2cc(CO)cc(O)c21` (some centres not stated) [Aloin], the relative cell viability is 1.1 ± 0.12.
With `N#Cc1ccc(COC[C@H]2O[C@@H](n3c(NCc4ccc(Cl)c(Cl)c4)nc4c(N)ncnc43)[C@H](O)[C@@H]2O)cc1` the figure was 0.939 ± 0.0025; with `CCOc1ccccc1OC(c1ccccc1)C1CNCCO1` (configuration not stated) [Reboxetine mesylate], 1.2 ± 0.37; with `c1ccc(Cn2c(-c3ccc(OCC(C4CCNCC4)n4c(-c5ccccc5)nc5ccccc54)cc3)nc3ccccc32)cc1` (configuration not stated) [Deltarasin], 0.9797 ± 0.0069.
Then `CC1(C)C=C(CN2C/C(=C\c3ccc(F)cc3)C(=O)/C(=C/c3ccc(F)cc3)C2)C(C)(C)N1O`, with 0.216 ± 0.0066.
With `CC(C)(C)Cn1c(N)nc2ccc(-c3[nH]c(C(C)(C)C)nc3-c3ccc(F)cc3)nc21` the figure was 1.34 ± 0.083; with `CCOC(=O)C1=C(C)NC(C)=C(C(=O)OCC)C1c1ccccc1/C=C/C(=O)OC(C)(C)C` [Lacidipine], 0.785 ± 0.011.
For the molecule `COc1ccc(COc2ccc(Cc3cnc(N)nc3N)cc2OC)cc1`, the relative cell viability worked out at 1.024 ± 0.0044.
Consider `Cn1c(=O)cc(N2CCC[C@@H](N)C2)n(Cc2cc(F)ccc2C#N)c1=O` [Trelagliptin], for which the relative cell viability amounted to 1.17 ± 0.22.
Then `CC(C=CC(=O)NO)=CC(C)C(=O)c1ccc(N(C)C)cc1` (configuration not stated) [Trichostatin A (TSA)], with 0.177 ± 0.0076.
Regarding `CN(C(Cc1ccc(OS(=O)(=O)c2cccc3cnccc23)cc1)C(=O)N1CCN(c2ccccc2)CC1)S(=O)(=O)c1cccc2cnccc12` (configuration not stated), the relative cell viability was 0.992 ± 0.046.
Then `CC(NC(=O)C(O)c1cc(F)cc(F)c1)C(=O)NC1C(=O)N(C)c2ccccc2-c2ccccc21` (configuration not stated), with 1.07 ± 0.058; and `CC(C)OC(=O)C1=CN(C(=O)c2ccc(F)c(F)c2)CC(C)(C)c2c1[nH]c1ccccc21`, with 1.13 ± 0.041.
With `NNC(=O)c1ccncc1` [Isoniazid], the relative cell viability was found to be 1.1 ± 0.14.
With `O=C(/C=C/c1ccc2ccccc2n1)c1ccncc1` the figure was 0.186 ± 0.037; with `O=C(NNc1ccccc1)c1ccncc1`, 1.06 ± 0.18.
Then `Cn1c(=O)cc(N2CCC[C@@H](N)C2)n(Cc2ccccc2C#N)c1=O` [Alogliptin], with 1.1 ± 0.21.
On to `NCc1c[nH]c(=S)n1[C@@H]1CCc2c(F)cc(F)cc2C1` [(R)-Nepicastat HCl], for which the relative cell viability stood at 1.121 ± 0.0038.
In the case of `CN(C)CCSSCCNC(=O)C1CCN(C(=O)CSc2ccc(Cl)cc2)CC1`, the relative cell viability turned out to be 1.05 ± 0.11.
On to `Cc1cc(N2CCOCC2)cc2[nH]c(-c3c(NCC(O)c4cccc(Cl)c4)cc[nH]c3=O)nc12` (configuration not stated), for which the relative cell viability was 0.799 ± 0.15.
